Results reported in the supplement of paper PMC12350171.
Structures can show the parent of a compound that is named as a salt.

What was measured:
Conditions in all cases: 20 µM
[1] = tested on: Haemophilus parainfluenzae; assay: growth AUC normalised to DMSO control (fraction of control); higher = less growth inhibition, active = hit call of the paper
Method in brief: (§1)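 Pathogens passaged twice anaerobically were inoculated at a starting OD578 of 0.01 into pre-reduced mGAM plates with drug at 20 μM and 1% DMSO, sealed with breathable membranes. Haemophilus parainfluenzae medium was supplemented with hemin and NAD. OD578 was read hourly for 24 h, with three biological replicates. Growth-curve AUC was computed by the trapezoidal rule up to the exponential-to-stationary transition and normalised to DMSO controls on the same plate.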

[2] = tested on: Salmonella enterica typhimurium; assay: as above
Method in brief: as §1

Shigella flexneri = assay: as above
Method in brief: as §1

Vibrio cholerae = assay: as above
Method in brief: as §1

[3] = tested on: Yersinia pseudotuberculosis; assay: as above
Method in brief: as §1

P. vulgatus RND KO = assay: growth AUC normalised to DMSO control (median) (fraction of control); higher = less growth inhibition, active = hit call of the paper
Method in brief: (§2)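 Strains were passaged twice overnight without oxygen, then grown in mGAM in 96-well plates with each approved-drug library compound at 20 μM and 1% DMSO, starting at OD578 0.01. OD578 was read hourly for 24 h inside an anaerobic incubator. Curves were truncated at entry into stationary phase, and the trapezoidal-rule area under the curve was normalised to same-plate vehicle wells. The value is the median across three biological replicates.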

P. vulgatus WT = assay: as above
Method in brief: as §2

[4] = tested on: S. enterica typhimurium WT; assay: as above
Method in brief: as §2

[5] = tested on: S. enterica typhimurium tolC KO; assay: as above
Method in brief: as §2

Measured: growth AUC normalised to DMSO control
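Throughout, for growth AUC normalised to DMSO control (median): active when median AUC fell below 0.1.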

C[C@]12Cc3c[nH]nc3C[C@@H]1CC[C@@H]1[C@@H]2CC[C@@]2(C)[C@H]1CC[C@]2(C)O [Stanozolol]
inactive: [1] 0.949 | [2] 1.01 | Shigella flexneri 0.987 | Vibrio cholerae 0.998 | [3] 1 | P. vulgatus RND KO 0.959 | P. vulgatus WT 0.966 | [4] 1.02 | [5] 0.966

O=c1[nH]c2ccccc2n1CCCN1CCC(n2c(=O)[nH]c3cc(Cl)ccc32)CC1 [Domperidone]
inactive: [1] 1.02 | [2] 1.01 | Shigella flexneri 0.985 | Vibrio cholerae 1.03 | [3] 1 | P. vulgatus RND KO 1 | P. vulgatus WT 1 | [4] 1 | [5] 0.979

NC(=O)C[S+]([O-])C(c1ccccc1)c1ccccc1 (stereo not given) [Modafinil]
inactive: [1] 1 | [2] 0.994 | Shigella flexneri 0.982 | Vibrio cholerae 0.998 | [3] 0.998 | P. vulgatus RND KO 1 | P. vulgatus WT 0.993 | [4] 1 | [5] 0.976

COc1ccc(Cc2nccc3cc(OC)c(OC)cc23)cc1OC [Papaverine hydrochloride]
inactive: [1] 0.976 | [2] 1 | Shigella flexneri 0.971 | Vibrio cholerae 0.944 | [3] 0.997 | P. vulgatus RND KO 0.997 | P. vulgatus WT 1.01 | [4] 1.01 | [5] 0.976

COc1cccc(C2(O)CCCCC2CN(C)C)c1 (stereo not given) [Tramadol hydrochloride]
inactive: [1] 0.971 | [2] 0.98 | Shigella flexneri 0.992 | Vibrio cholerae 0.983 | [3] 0.994 | P. vulgatus RND KO 0.988 | P. vulgatus WT 0.989 | [4] 0.986 | [5] 0.986
